Screens as filed in PubChem BioAssay.
CYP2C19 inh – blockers of cytochrome P450 2C19 activity – biochemical, luminescence, ADME assay, primary screen; CYP2C19 Supersomes, luciferin-H EGE luminescence, 30 min; inhibition, % at 5 µM; AID 778, 2007; actives 21% (n = 96,000);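 active = CYP2C19 inhibition above a set limit at 5 µM in the primary screen, cut at about 50% in these data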;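 also: plate controls were negative control wells for no effect and 2.5 mM tranylcypromine positive control for full effect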
Target sequence (P33261 whole entry, looked up): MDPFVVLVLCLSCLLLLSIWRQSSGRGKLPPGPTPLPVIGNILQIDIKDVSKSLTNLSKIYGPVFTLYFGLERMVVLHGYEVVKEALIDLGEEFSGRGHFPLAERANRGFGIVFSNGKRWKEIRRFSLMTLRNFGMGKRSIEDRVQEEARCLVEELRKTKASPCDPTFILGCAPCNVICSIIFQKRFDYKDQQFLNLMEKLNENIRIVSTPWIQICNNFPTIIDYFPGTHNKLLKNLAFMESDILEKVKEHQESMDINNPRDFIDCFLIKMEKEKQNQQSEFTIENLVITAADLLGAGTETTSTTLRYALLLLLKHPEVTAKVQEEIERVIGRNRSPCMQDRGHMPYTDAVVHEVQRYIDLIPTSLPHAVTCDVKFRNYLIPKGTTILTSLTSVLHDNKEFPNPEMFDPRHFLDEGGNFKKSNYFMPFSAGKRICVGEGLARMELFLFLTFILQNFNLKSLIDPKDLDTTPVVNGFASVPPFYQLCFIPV
CYP2C9 inhib – blockers of cytochrome P450 2C9 activity – biochemical, luminescence, ADME assay, primary screen; CYP2C9 Supersomes, luciferin-H conversion; inhibition, % at 5 µM; actives 20% (n = 96,000);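 active = blocking of liver enzyme CYP2C9 beyond about 50% at 5 µM, limit read from the data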
CYP2C9 act – human CYP2C9 activators, primary screen, biochemical, luminescence. Cytochrome P450 2C9 (Homo sapiens), P11712. recombinant CYP2C9, luciferin-H conversion; active compounds read high; factor 1 = untreated enzyme, 0 = blocked. activation factor at 5 µM. actives 1.4% (n = 96,000);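 active = activation factor of 2 or more for CYP2C9 at a 5 µM dose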;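 also: 0 = sulfaphenazole-blocked wells and 1 = vehicle-only wells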
CYP2C19 activ – human CYP2C19 activators, primary screen, biochemical, luminescence; Cytochrome P450 2C19 (Homo sapiens), P33261; recombinant CYP2C19, luciferin-H EGE luminescence; active compounds read high; 0 = fully inhibited enzyme, 1 = untreated enzyme; activation factor at 5 µM; 96,000 tested, under 10 active; AID 1025, 2008;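 active = activation factor of at least 2 at 5 µM in the primary screen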;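 also: 0 = wells with 2.5 mM tranylcypromine and 1 = vehicle-only wells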
PostGolgi ctrl – growth inhibition of yeast control strain, primary screen, counter-screen for post-Golgi transport modulator project; efflux-deficient yeast background strain, growth absorbance A615, 16 h; inhibition, % at 10 µM; actives 5% (n = 98,000)
PostGolgi yeast – phenotypic screen on post-Golgi transport, primary screen | inhibition, % at 10 µM | post-Golgi transport phenotypic cell assay | AID 739, 2007 | actives 0.9% (n = 98,000);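 also: yeast cells grown in 1536-well plates; yeast grown about 18 h at 30C before absorbance read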
An asterisk follows results filed as active; · = no result shown. A selection: hits, their analogues and other compounds. The true share with any hit is near 32%. Rule as the data show it, unless noted: active = inhibition above about 30%; inactive = the rest.

SMILES	CYP2C19 inh	CYP2C9 inhib	CYP2C9 act	CYP2C19 activ	PostGolgi ctrl	PostGolgi yeast
O=c1sc2ccccc2n1CCOc1ccccc1	98*	88*	0.1	0	9	-8
CNc1oc(-c2ccccc2Cl)nc1C#N	26	16	0.8	0.7	-1	1
CSc1cccc(NC(=O)CN(Cc2ccc(Cl)cc2)S(C)(=O)=O)c1	92*	92*	0.1	0.1	8	-9
N#Cc1c(-c2ccco2)cc(C2CC2)nc1N	63*	-34	1.3	0.4	12	4
C=CCn1c(CNC(=O)c2ccccc2C)nnc1SCC(=O)NC1CCCC1	6	13	0.9	0.9	16	0
Cc1n[nH]c(C)c1CCCOc1ccccc1	87*	60*	0.4	0.1	4	0
CCn1c(=O)cc(N2CCC3(CC2)OCCO3)[nH]c1=O	-9	-8	1.1	1.1	0	5
Cc1cc(NC(=O)CSc2nnc(COc3cccc(C)c3C)n2Cc2ccco2)no1	12	31	0.7	0.9	11	-10
COc1ccc(NC(=O)CSc2nnc(-c3ccco3)n2C)cc1	92*	93*	0.1	0.1	-1	-7
Fc1ccc(Cn2nnc(-c3ccc(CN4CCOCC4)cc3)n2)cc1	10	3	1	0.9	31*	89*
CC(C)CN(Cc1cc2ccccc2[nH]c1=O)C(=O)c1cccnc1	-4	0	1	1	7	-1
COc1ccc(Br)cc1CNC(=O)CCc1nc(-c2ccc(C)cc2)no1	5	10	0.9	0.9	13	-13
COc1cc(Nc2nc(-c3ccccc3)c3cc(C)ccc3n2)cc(OC)c1OC	·	·	·	·	35*	-1
COc1ccc(Cl)cc1NC(=O)c1ocnc1C	6	-164	2.6*	0.9	7	2
CCC(=O)OCCNc1cc(Sc2nc3ccccc3s2)c2nonc2c1[N+](=O)[O-]	31	54*	0.5	0.7	98*	94*
Cc1ccc(Nc2nc(C(=O)NCCCN3CCOCC3)cs2)cc1	28	26	0.7	0.7	13	11
O=S(=O)(NCCc1ccccc1)c1cccc(S(=O)(=O)N2CCOCC2)c1	89*	61*	0.4	0.1	4	-10
Brc1ccc(-c2nc(-c3ccncc3)no2)o1	91*	48	0.5	0.1	-3	-9
COC(=O)C(C)N(c1ccc(C)cc1)S(=O)(=O)c1c(C)[nH]c(=O)[nH]c1=O (stereo unspecified)	-11	15	0.8	1.1	3	-4
O=C(Nc1ccccc1)c1ccc(S(=O)(=O)NCc2ccco2)cc1	-14	-9	1.1	1.1	10	-11
Cc1ccc(S(=O)(=O)NC(C)C(=O)Nc2ccc(C(N)=O)cc2)cc1 (stereo unspecified)	11	23	0.8	0.9	5	0
C=C(C)c1cccc(C(C)(C)NC(=O)Nc2ccc3[nH]c(=O)[nH]c3c2)c1	4	9	0.9	1	10	-3
CSc1ccccc1-n1nnnc1SCC(=O)Nc1ccccc1C	87*	-232	3.3*	0.1	9	-8
Clc1ccc2c(c1)C1OCCC1C(c1ccco1)N2 (stereo unspecified)	48	36	0.6	0.5	16	-10
CCc1ccc2[nH]c(=O)c(C(c3nnnn3Cc3ccccc3)N3CCOCC3)cc2c1 (stereo unspecified)	1	45	0.5	1	6	11
SMILES	CYP2C19 inh	CYP2C9 inhib	CYP2C9 act	CYP2C19 activ	PostGolgi ctrl	PostGolgi yeast
O=C(CN1C(=O)C2C3C=CC(C3)C2C1=O)NCCc1ccccc1 (stereo unspecified)	33	21	0.8	0.7	12	2
O=C1CC(C(=O)Nc2ccc(C(=O)O)cc2)C(c2ccccc2)O1 (stereo unspecified)	-9	3	1	1.1	13	2
NC(=S)N/N=C/c1ccc(-c2cc(Cl)cc(Cl)c2)o1	-14	6	0.9	1.1	68*	30
COc1ccccc1CO/N=C/NC(=O)c1c(OC)ccnc1Oc1ccc(F)cc1	97*	77*	0.2	0	51*	-29
OCC12COC(c3ccccc3)N1C(c1ccccc1)OC2 (stereo unspecified)	69*	47	0.5	0.3	24	1
O=c1oc(-c2cccc(S(=O)(=O)N3CCOCC3)c2)nc2ccccc12	-4	30	0.7	1	-5	-8
